{"source": "paper PMC4336329", "about": "(PLoS ONE, 2015)", "note": "The whole screen tested about 310,000 compounds, of which about 14,000 (4.5%) showed an effect of 50% or more. Effects have a minus sign here. The full list was thinned out, with strong results kept by preference.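 Note: peak tail current of the secondary pulse compared with the same well before compound.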", "data": [{"biological_target": "human ether-à-go-go-related gene (hERG) potassium channel (human, UniProt Q12809)", "sequence (Q12809 whole entry, looked up)": "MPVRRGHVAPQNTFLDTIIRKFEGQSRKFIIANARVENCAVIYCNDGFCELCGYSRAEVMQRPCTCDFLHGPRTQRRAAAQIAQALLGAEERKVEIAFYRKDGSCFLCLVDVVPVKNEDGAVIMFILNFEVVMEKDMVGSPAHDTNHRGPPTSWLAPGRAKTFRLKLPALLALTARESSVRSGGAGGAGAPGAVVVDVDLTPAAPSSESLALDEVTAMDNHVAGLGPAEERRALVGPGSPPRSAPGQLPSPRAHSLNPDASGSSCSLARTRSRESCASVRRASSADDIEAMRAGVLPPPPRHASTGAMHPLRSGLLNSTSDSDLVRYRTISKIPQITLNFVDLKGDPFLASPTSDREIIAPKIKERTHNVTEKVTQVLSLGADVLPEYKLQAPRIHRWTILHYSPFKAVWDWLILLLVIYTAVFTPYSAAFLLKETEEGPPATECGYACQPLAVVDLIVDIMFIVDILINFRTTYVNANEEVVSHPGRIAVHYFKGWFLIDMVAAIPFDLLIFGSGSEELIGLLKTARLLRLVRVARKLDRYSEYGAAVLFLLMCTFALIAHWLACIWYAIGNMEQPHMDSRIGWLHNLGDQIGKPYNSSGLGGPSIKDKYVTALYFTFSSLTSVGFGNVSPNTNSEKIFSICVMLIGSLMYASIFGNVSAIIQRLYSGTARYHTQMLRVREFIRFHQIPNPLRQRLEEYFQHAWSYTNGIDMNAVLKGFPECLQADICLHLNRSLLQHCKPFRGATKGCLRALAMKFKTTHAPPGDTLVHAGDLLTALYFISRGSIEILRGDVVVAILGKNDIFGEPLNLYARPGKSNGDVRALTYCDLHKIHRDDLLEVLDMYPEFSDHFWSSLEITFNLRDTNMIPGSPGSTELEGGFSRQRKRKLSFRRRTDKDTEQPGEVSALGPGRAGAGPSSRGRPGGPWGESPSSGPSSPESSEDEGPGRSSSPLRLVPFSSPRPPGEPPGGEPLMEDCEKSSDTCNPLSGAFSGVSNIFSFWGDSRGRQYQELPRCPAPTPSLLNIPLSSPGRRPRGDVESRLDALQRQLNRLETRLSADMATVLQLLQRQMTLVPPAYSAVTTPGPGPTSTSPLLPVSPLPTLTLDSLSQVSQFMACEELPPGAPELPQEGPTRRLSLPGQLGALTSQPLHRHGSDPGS", "assay": "primary screen, population patch clamp on CHO cells stably expressing hERG; higher = less effect of the substance", "units": {"hERG current change (%, negative = inhibition) at 10uM": "%"}, "values": [{"molecule": "Cc1ccc(CS(=O)(=O)Cc2ccc(C(=O)NCCCN3CC(C)CC(C)C3)o2)cc1", "note": "(stereo not drawn)", "hERG current change (%, negative = inhibition) at 10uM": -60.2}, {"molecule": "O=C(CCSc1ccc(Cl)cc1)N1CCN(c2ccc(O)cc2)CC1", "hERG current change (%, negative = inhibition) at 10uM": -23.8}, {"molecule": "O=C(CCC(=O)N(CC(=O)NC1CCCCC1)c1ccc(F)cc1)Nc1nccs1", "hERG current change (%, negative = inhibition) at 10uM": -73.7}, {"molecule": "C=CCC(=O)N1CCCC(CO)(Cc2ccc(F)cc2F)C1", "note": "(stereo not drawn)", "hERG current change (%, negative = inhibition) at 10uM": 0.892}, {"molecule": "COc1ccc(OC)c(C(=O)Cn2nnc3ccccc3c2=O)c1", "hERG current change (%, negative = inhibition) at 10uM": 9.14}, {"molecule": "O=C(CCNC(=O)c1ccc([N+](=O)[O-])cc1)Nc1cccc(S(=O)(=O)N2CCCCCC2)c1", "hERG current change (%, negative = inhibition) at 10uM": -75.1}, {"molecule": "O=C(CC(c1ccccc1)c1ccccc1)NCC(O)c1ccc([N+](=O)[O-])cc1", "note": "(stereo not drawn)", "hERG current change (%, negative = inhibition) at 10uM": -58.1}, {"molecule": "COc1ccc(/C=N/OCC(=O)N2CC3(C)CC2CC(C)(C)C3)cc1OC", "note": "(stereo not drawn)", "hERG current change (%, negative = inhibition) at 10uM": -3.72}, {"molecule": "Cc1ccc(NC(=O)[C@H](Cc2ccccc2)NC(=O)C2CCNCC2)cc1", "hERG current change (%, negative = inhibition) at 10uM": 5.64}, {"molecule": "O=[N+]([O-])c1ccc(Sc2cccc3cccnc23)c([N+](=O)[O-])c1", "hERG current change (%, negative = inhibition) at 10uM": 16.6}, {"molecule": "O=C(CSCC(=O)N1CCOCC1)Nc1ccccc1", "hERG current change (%, negative = inhibition) at 10uM": -0.115}, {"molecule": "CCCN1CCC(=NNC(=O)CSc2cc(C)c(Br)cc2C)CC1", "hERG current change (%, negative = inhibition) at 10uM": -28}, {"molecule": "Cc1cc(CNC(=O)COc2ccc(C)c(C)c2)c2ccccc2n1", "hERG current change (%, negative = inhibition) at 10uM": 2.15}, {"molecule": "CC(Nc1nc(-c2ccccc2F)nc2ccccc12)c1ccccc1", "note": "(stereo not drawn)", "hERG current change (%, negative = inhibition) at 10uM": -3.87}, {"molecule": "CCC(C)NCCOCCOc1ccc(Cl)c(C)c1C.O=C(O)C(=O)O", "note": "(stereo not drawn)", "hERG current change (%, negative = inhibition) at 10uM": -31.7}, {"molecule": "COc1ccc(Cl)cc1NC(=O)C(C)N1CCN(c2ccccn2)CC1", "note": "(stereo not drawn)", "hERG current change (%, negative = inhibition) at 10uM": -18.3}, {"molecule": "COC(=O)C1=COC(C)C2CN3CCc4c([nH]c5ccccc45)C3CC12", "note": "(stereo not drawn)", "hERG current change (%, negative = inhibition) at 10uM": -34.3}, {"molecule": "COc1ccc(-n2c(-c3ccccc3Br)nc3ccccc3c2=O)cc1", "hERG current change (%, negative = inhibition) at 10uM": -20.9}, {"molecule": "COc1cccc(NC(=O)CSc2nc3scc(C)c3c(=O)[nH]2)c1", "hERG current change (%, negative = inhibition) at 10uM": 10.5}, {"molecule": "COc1ccc(-c2cn(Cc3ccc(C(N)=O)cc3)c(CCN)n2)cc1", "hERG current change (%, negative = inhibition) at 10uM": -13.9}, {"molecule": "Cc1cc(NC(=O)c2cnn3cccnc23)no1", "hERG current change (%, negative = inhibition) at 10uM": -0.805}, {"molecule": "CCOc1ccc(-c2n[nH]c(C)c2-c2ccccn2)c(O)c1", "hERG current change (%, negative = inhibition) at 10uM": 13.6}, {"molecule": "CCOc1ccc2oc(C(=O)NC(C)(C)CC)c(C)c2c1", "hERG current change (%, negative = inhibition) at 10uM": -3}, {"molecule": "Fc1ccccc1NC(=S)N1CCN(C/C=C/c2ccccc2)CC1", "hERG current change (%, negative = inhibition) at 10uM": -23.4}, {"molecule": "CCCCN1CCNC[C@@H]1Cc1ccc(O)cc1", "hERG current change (%, negative = inhibition) at 10uM": 16}, {"molecule": "CC(=O)NC(Cc1ccc(F)c(F)c1)C(=O)NC1CCN(c2nnnn2-c2ccccc2)CC1", "note": "(stereo not drawn)", "hERG current change (%, negative = inhibition) at 10uM": -54.6}, {"molecule": "CCOc1ccc(Nc2nc(NCC3CCCO3)c3ccccc3n2)cc1.Cl", "note": "(stereo not drawn)", "hERG current change (%, negative = inhibition) at 10uM": -72.3}, {"molecule": "COc1cc(C2/C(=C(\\O)c3ccc4c(c3)CC(C)O4)C(=O)C(=O)N2c2nnc(C)s2)cc(OC)c1OC", "note": "(stereo not drawn)", "hERG current change (%, negative = inhibition) at 10uM": 9.14}, {"molecule": "O=C(c1ccc(Cl)c(S(=O)(=O)N2CCCCCC2)c1)N1CCCC1", "hERG current change (%, negative = inhibition) at 10uM": -38.9}, {"molecule": "CC1CC1C(=O)OCC(=O)NNC(=O)c1ccc([N+](=O)[O-])cc1", "note": "(stereo not drawn)", "hERG current change (%, negative = inhibition) at 10uM": -2.32}, {"molecule": "COc1ccccc1NC(=O)COc1ccc(Br)cc1CNC1CCCC1", "hERG current change (%, negative = inhibition) at 10uM": -53.2}, {"molecule": "CN(C)C(CNC(=O)c1cc(S(=O)(=O)N(C)c2ccccc2)ccc1Cl)c1ccccc1", "note": "(stereo not drawn)", "hERG current change (%, negative = inhibition) at 10uM": -39.6}, {"molecule": "CC1SC(c2ccccc2)N(CC(O)c2ccc([N+](=O)[O-])cc2)C1=O", "note": "(stereo not drawn)", "hERG current change (%, negative = inhibition) at 10uM": -80.6}, {"molecule": "O=C(c1ccco1)c1coc2c1cc(O)c1ccccc12", "hERG current change (%, negative = inhibition) at 10uM": 13.4}, {"molecule": "C[C@@H]1NC(=O)c2cc([N+](=O)[O-])cc(I)c2NCCCC[C@@H](C(N)=O)NC(=O)[C@H](CCC(=O)O)NC1=O", "hERG current change (%, negative = inhibition) at 10uM": -9.34}, {"molecule": "COc1ccccc1N1CCN(C(=O)c2ccccc2Oc2ccccc2)CC1", "hERG current change (%, negative = inhibition) at 10uM": -25.7}, {"molecule": "Cc1ccc(C(=O)N/C(=C/c2cccs2)C(=O)NCCCn2ccnc2)cc1", "hERG current change (%, negative = inhibition) at 10uM": -71.9}, {"molecule": "CC(NCc1ccc([N+](=O)[O-])cc1)C1COc2ccccc2O1.O=C(O)C(=O)O", "note": "(stereo not drawn)", "hERG current change (%, negative = inhibition) at 10uM": -66.2}, {"molecule": "COc1cc(CNCCc2ccc(S(N)(=O)=O)cc2)ccc1OCc1ccc(Cl)cc1.Cl", "hERG current change (%, negative = inhibition) at 10uM": -31.8}, {"molecule": "O=C(CN(C(=O)CNC(=O)c1ccco1)c1ccc(Cl)c(Cl)c1)NC1CCCCC1", "hERG current change (%, negative = inhibition) at 10uM": -27.2}, {"molecule": "COc1ccc(CCNC(=O)C2CC3Cn4c(nc5ccccc54)C3N2c2ccccc2)cc1", "note": "(stereo not drawn)", "hERG current change (%, negative = inhibition) at 10uM": -7.57}, {"molecule": "CC(C)(C)OC(=O)CC[C@@H](C(=O)NCCCCCCCCCCC(=O)N1CCN(C(=O)OC(C)(C)C)CC1)n1cc(CCCCCNC(=O)OC(C)(C)C)nn1", "hERG current change (%, negative = inhibition) at 10uM": 4.12}]}]}
